In PubChem BioAssay (EPA / NIEHS) one finds outcome and AC50 data, which are given here for 14 compounds.

Several values for one entry are separate records, joined by “and”; a condition that tells them apart may be missing. Equal entries are not always repeated. Where a structure was tested more than once in an assay, its records may differ in their call. Activity calls are given as the source filed them. How the source made its calls: active means hit-call score of the fitted dose curve at least 0.9, where 1 is the maximum; inactive means score below 0.9.

Read-out in the assay: Interleukin-10 (IL10), IL10 (gene 3586)
As to the kind of experiment: BSK_IMphg_IL10: BioMAP Diversity Plus: IMphg Assay for Interleukin-10 (IL10) Biomarker Activity (AID 2284294). Particulars: primary human endothelial cells with macrophages. As to the method:
BSK_IMphg is a cell-based, multiplexed-readout assay that uses venular endothelial cells and macrophages, a human vascular primary cell, with measurements taken at 24 hours after chemical dosing in a microplate: 96-well plate.BSK_IMphg_IL10 is an assay component measured in the BSK_IMphg assay. It measures IL-10 antibody related to regulation of gene expression using ELISA technology.Data from the assay component BSK_IMphg_IL10 was analyzed at the endpoint, BSK_IMphg_IL10, in the positive analysis fitting direction relative to DMSO as the negative control and baseline of activity. Using a type of binding reporter, gain or loss-of-signal activity can be used to understand protein changes. To generalize the intended target to other relatable targets, this assay endpoint is annotated to the 'cytokine' intended target family, where the subfamily is 'interleukins'.
The levels of cell surface (or secreted, indicated by the prefix "s") biomarker endpoints were measured by ELISA. Overt cytotoxicity to cells in confluent adherent cultures (all systems other than the BT system) was assessed by measuring total protein levels using sulforhodamine B (SRB) staining in parallel cultures at the time of biomarker measurements, indicated as SRB endpoints. For proliferation assays for adherent cell types, individual cell types are cultured at sub-confluence and relative cell numbers quantified by SRB staining at time points optimized for each system (48 h: 3C and CASM3C systems; 72 h: BT and HDF3CGF systems; 96 h: SAg system). SRB was performed by staining cells with 0.1% SRB after fixation with 10% TCA and reading wells at 560 nm.Viability and proliferation of PBMC (T cells) was quantified by Alamar Blue reduction for the SAg and BT systems. For PBMC viability (referred to as PBMC Cytotoxicity within the assay endpoint names), cells were plated (75,000/well in a 96-well plate) and then chemical samples added for 1 h before addition of activators, SEB and TSST-1 (20 ng/mL final concentration each). Cells were incubated for 90 h. Then, Alamar Blue (20 uL/well) (Invitrogen, Cat DAL1100) was added for 6 h, and the plates were read with a fluorescence microplate reader at 546/580 nm (excitation/emission). For PBMC proliferation, cells were plated and activated as above but incubated for only 16 h prior to addition of Alamar Blue. Plates were read after 6 h.
`CC(O)C(F)(F)C(F)(F)F` (stereo not given): the outcome was inactive.

Regarding `O=C(O)C(F)(F)C(F)(F)C(=O)O`, the outcome was inactive.

On to `FC(F)(F)C(F)(C(F)(F)F)C(F)(F)C(F)(F)CC1CO1` (stereo not given), for which the result was inactive.

Turning to `O=C(O)C(F)(F)OC(F)(F)C(F)(F)OC(F)(F)F`, the outcome was inactive.

As to `O=S(=O)(F)C(F)(F)C(F)(F)C(F)(F)C(F)(F)C(F)(F)C(F)(F)C(F)(F)C(F)(F)F`, the outcome was inactive.

On to `NC(=O)C(F)(F)C(F)(F)F`, for which the outcome was inactive.

As to `O=C(O)C(F)(F)OC(F)(F)C(F)(F)OC(F)(F)C(=O)O`, the outcome was inactive.

As to `OCC(F)(F)OC(F)(F)C(F)(F)OC(F)(F)CO`, the result was inactive.

Turning to `O=C(O)C=CC(F)(C(F)(F)F)C(F)(F)F`, the outcome was inactive.

Regarding `COC(=O)C(F)(F)C(F)(F)OC(F)(C(F)(F)F)C(F)(F)OC(F)=C(F)F` (stereo not given), the outcome was inactive.

Regarding `O=C(O)C(F)(OC(F)(F)C(F)(F)C(F)(F)F)C(F)(F)F` (stereo not given), the outcome was inactive; the concentration at half-maximal activity (AC50) (usually the midpoint of the concentration-response curve, whichever way the signal moves) was 673 nM (active) and 652 nM (active).

Regarding `C=CC(=O)OCC(F)(F)C(F)F`, the AC50 was 43.4 µM (active) and 39.2 µM (active).

With `OCC(F)(F)OC(F)(F)C(F)(F)OC(F)(F)C(F)(F)OC(F)(F)CO`, the AC50 is 30 µM (active).

In the case of `OCC(F)(F)OC(F)(F)C(F)(F)OC(F)(F)C(F)(F)OC(F)(F)F`, the AC50 is 45.9 µM (active) and 42.6 µM (active).
